Measurements published in PubChem BioAssay (NCI).
About 83,000 compounds went through this panel and 20% of them were active in at least one assay; those are over-represented in the sample as a whole.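 Each cell line was grown in a 96-well plate and treated with one concentration of compound for 48 hours. Values below 10 were considered active.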 A number with no mark means an inactive call. Calls of active or inactive are those of the source.

How the values were obtained:
Assay in all cases: NCI-60 one-dose screen, 48 h (100 = growth as untreated, 0 = no growth, -100 = all killed)
Details in all cases: 10 µM unless noted
T-47D breast = tested on: T-47D breast
BT-549 breast = tested on: BT-549 breast
MDA-MB-435 melanoma = tested on: MDA-MB-435 melanoma
SW-620 colon = tested on: SW-620 colon
MCF7 breast = tested on: MCF7 breast
HCT-116 colon = tested on: HCT-116 colon
HCC-2998 colon = tested on: HCC-2998 colon
KM12 colon = tested on: KM12 colon

SMILES | growth (T-47D breast) | growth (BT-549 breast) | growth (MDA-MB-435 melanoma) | growth (SW-620 colon) | growth (MCF7 breast) | growth (HCT-116 colon) | growth (HCC-2998 colon) | growth (KM12 colon)
C#CCNC(=O)[C@H](Cc1ccccc1)NC(=O)[C@]12CC[C@@H](C(=C)C)[C@@H]1[C@H]1CC[C@@H]3[C@@]4(C)Cc5c([nH]c6ccccc56)C(C)(C)[C@@H]4CC[C@@]3(C)[C@]1(C)CC2 | 75.3% | 105% | 105% | 111% | 85.3% | 85.9% | 109% | 103%
N#Cc1c(NC(=O)c2cccc(Br)c2)sc2c1CCCC2 | 77.9% | 96.7% | 10.8% | 50.5% | 51.8% | 74.9% | 94.7% | 69.5%
O=S(=O)(c1cccc(NC2=Nc3cccc4cccc2c34)c1)N1CCCC1 | 44.5% | 48% | 29.3% | 64.4% | 51.4% | 62.8% | 79.5% | 71.7%
C=C1C(=O)O[C@H]2[C@H]1CC/C(COC(=O)/C=C/c1c[nH]c3ccccc13)=C\CC[C@@]1(C)O[C@@H]21 | -68.3% (active) | -69.6% (active) | -88.5% (active) | -74.7% (active) | -40.1% (active) | -83.8% (active) | -88.1% (active) | -51.6% (active)
COc1ccc(C(=O)c2cc3c(N)c(C(=O)Nc4cccc(Br)c4C)sc3nc2C)cc1 | 54.6% | 33.5% | -10.4% (active) | 23.4% | 17.5% | 6.78% (active) | 18.1% | 11.3%
C=C(C)[C@@H]1CC[C@]2(C(=O)NCCCN(CCC#N)CCC#N)CC[C@]3(C)[C@H](CC[C@@H]4[C@@]5(C)CCC(=O)C(C)(C)[C@@H]5CC[C@]43C)[C@@H]12 | 102% | 95.5% | 105% | 101% | 92.8% | 97.3% | 108% | 104%
CCN1C(=O)N(CC)C2C1NN=c1s/c(=C3\C(=O)Nc4ccccc43)c(=O)n12 (centres undefined) | 15.6% | 59.8% | -27.3% (active) | 26.1% | 28.7% | 14.2% | 31.8% | 15.1%
OC(c1ccccc1)c1ccccn1 (centres undefined) | 87.4% | 93.4% | 104% | 102% | 102% | 103% | 104% | 102%
COc1ccc(NC(=O)c2sc3nc(C)c(C(=O)CCc4cccc(OC)c4)cc3c2N)cc1 | 67.6% | 79.6% | -10.4% (active) | 64.7% | 16.5% | 45.6% | 56% | 56.1%
N#Cc1ccc(-c2ccc3c(c2)NC(=O)/C3=C\c2ccc[nH]2)cc1 | 9.73% (active) | 24.1% | 102% | 102% | 15.3% | 104% | 58.5% | 60.8%
N#Cc1cc(-c2nc3ccccc3s2)c(=O)n(NS(=O)(=O)c2ccc(Cl)cc2)c1N | 96.6% | 105% | 101% | 97.7% | 99.9% | 98.5% | 111% | 102%
CC(=O)OCCCCCNc1ccccc1 | 103% | 102% | 111% | 101% | 109% | 113% | 107% | 94.6%
COc1cc(C2NC(c3cc(OC)c(OC)c(OC)c3)C(C#N)(C#N)C2(C#N)C#N)cc(OC)c1OC (centres undefined) | 96.4% | 101% | 101% | 95.8% | 95.5% | 91.1% | 98.7% | 99.5%
CSc1nnc2c(=O)n(C)c(=O)n(C)c2n1 | 97.5% | 96.4% | 95.2% | 96.1% | 97.8% | 106% | 105% | 93.6%
COc1ccc2c(c1)c(CC(=O)NCCOCCOCC(=O)Nc1ccc(OC)c(C(N)=O)c1O)c(C)n2C(=O)c1ccc(Cl)cc1 | 81.3% | 81.1% | 104% | 99.4% | 94.6% | 93.9% | 93.5% | 99.4%
C=C(C)[C@@H]1CC[C@]2(CO)CC[C@]3(C)[C@H](CC[C@@H]4[C@@]5(C)CCCNC(C)(C)[C@@H]5CC[C@]43C)[C@@H]12 | 36.5% | 77.1% | 13.5% | -66.5% (active) | -12.6% (active) | -78.9% (active) | -5.02% (active) | 23.2%
NC(=O)c1cccc(-c2ccccc2N2CCCCC2)c1 | 83% | 101% | 100% | 108% | 92.5% | 89.4% | 102% | 99.1%
COc1ccncc1C#Cc1cncc(C(=O)Nc2ccc(CN3CCN(C)CC3)c(C(F)(F)F)c2)c1 | 55.9% | 50.9% | 15.4% | 4.42% (active) | 6.1% (active) | 8.44% (active) | 40.9% | 6.75% (active)
COc1cccc(-c2nc3occn3c2-c2ccnc(NCCCNS(=O)(=O)c3cccc(F)c3)n2)c1 | 29.3% | 96.1% | 63.2% | 115% | 78.1% | 82% | 127% | 92.6%
COC(=O)C1=C(C(=O)ONCCN(C)C)C2C=CC1(C(Cc1ccccc1)Nc1ccc(F)cc1)O2 (centres undefined) | -0.816% (active) | 122% | 101% | 51.8% | 97.5% | -48.9% (active) | 107% | 94.8%
O=C(/C=C/c1ccc[nH]1)c1ccc(-n2ccc(C(F)(F)F)n2)cc1 | 94.7% | -45.3% (active) | 99.5% | 102% | 72.2% | 87.3% | 54.7% | 1.59% (active)
CC(C)Cc1ccc(C(C)C(=O)NCc2ccc(Cn3c(=O)sn(-c4ccc(Cl)cc4)c3=O)cc2)cc1 (centres undefined) | 54.9% | 95.1% | 84.8% | 59.8% | 66.9% | 75.6% | 96.2% | 69.8%
COc1ccc(/C=C(/c2ccccc2)[N+](=O)[O-])cc1 | -64.5% (active) | -18.7% (active) | -35.6% (active) | -57.6% (active) | -31.3% (active) | -71.6% (active) | -80.7% (active) | -36.2% (active)
CC(c1ccccc1)n1ccnc1CO (centres undefined) | 104% | 113% | 98.4% | 97.8% | 97.3% | 104% | 90.6% | 109%
COc1ccc(-c2nc(N/N=C/c3c[nH]c4ccccc34)nc(N3CCOCC3)c2C#N)cc1 | 94.9% | 97% | 108% | 72.6% | 80.2% | 59.8% | 100% | 83.9%
C=C(C)[C@@H]1CC[C@]2(C=O)CC[C@]3(C)[C@H](CC[C@@H]4[C@@]5(C)CCCNC(C)(C)[C@@H]5CC[C@]43C)[C@@H]12 | 57.8% | 88.7% | 66.6% | -31.4% (active) | 30% | 25.4% | 41.6% | 58.6%
FC(F)(F)c1cccc(Nc2ccccc2)c1 | 101% | 98.2% | 101% | 101% | 93.5% | 95.2% | 98.9% | 102%
N#C/C(=C\c1ccc(Br)cc1)n1nnc2cccc(F)c21 | 21.7% | 17.6% | -18% (active) | -48% (active) | 12.6% | 2.67% (active) | 19.2% | 7.22% (active)
